Assays:
Test in all cases: log2 ratio of Biotin-Ahx-Ub-VS probe labelling (fragment/DMSO); higher = less target engagement (more negative = stronger competition), active = hit call of the paper (q ≤ 0.05, log2 ratio ≤ -1)
Conditions in all cases: compound concentration: 200 uM; treatment time: 3 h
USP42 = biological target: T1, USP42 (UniProt Q9H9J4)
T1 sequence (whole entry): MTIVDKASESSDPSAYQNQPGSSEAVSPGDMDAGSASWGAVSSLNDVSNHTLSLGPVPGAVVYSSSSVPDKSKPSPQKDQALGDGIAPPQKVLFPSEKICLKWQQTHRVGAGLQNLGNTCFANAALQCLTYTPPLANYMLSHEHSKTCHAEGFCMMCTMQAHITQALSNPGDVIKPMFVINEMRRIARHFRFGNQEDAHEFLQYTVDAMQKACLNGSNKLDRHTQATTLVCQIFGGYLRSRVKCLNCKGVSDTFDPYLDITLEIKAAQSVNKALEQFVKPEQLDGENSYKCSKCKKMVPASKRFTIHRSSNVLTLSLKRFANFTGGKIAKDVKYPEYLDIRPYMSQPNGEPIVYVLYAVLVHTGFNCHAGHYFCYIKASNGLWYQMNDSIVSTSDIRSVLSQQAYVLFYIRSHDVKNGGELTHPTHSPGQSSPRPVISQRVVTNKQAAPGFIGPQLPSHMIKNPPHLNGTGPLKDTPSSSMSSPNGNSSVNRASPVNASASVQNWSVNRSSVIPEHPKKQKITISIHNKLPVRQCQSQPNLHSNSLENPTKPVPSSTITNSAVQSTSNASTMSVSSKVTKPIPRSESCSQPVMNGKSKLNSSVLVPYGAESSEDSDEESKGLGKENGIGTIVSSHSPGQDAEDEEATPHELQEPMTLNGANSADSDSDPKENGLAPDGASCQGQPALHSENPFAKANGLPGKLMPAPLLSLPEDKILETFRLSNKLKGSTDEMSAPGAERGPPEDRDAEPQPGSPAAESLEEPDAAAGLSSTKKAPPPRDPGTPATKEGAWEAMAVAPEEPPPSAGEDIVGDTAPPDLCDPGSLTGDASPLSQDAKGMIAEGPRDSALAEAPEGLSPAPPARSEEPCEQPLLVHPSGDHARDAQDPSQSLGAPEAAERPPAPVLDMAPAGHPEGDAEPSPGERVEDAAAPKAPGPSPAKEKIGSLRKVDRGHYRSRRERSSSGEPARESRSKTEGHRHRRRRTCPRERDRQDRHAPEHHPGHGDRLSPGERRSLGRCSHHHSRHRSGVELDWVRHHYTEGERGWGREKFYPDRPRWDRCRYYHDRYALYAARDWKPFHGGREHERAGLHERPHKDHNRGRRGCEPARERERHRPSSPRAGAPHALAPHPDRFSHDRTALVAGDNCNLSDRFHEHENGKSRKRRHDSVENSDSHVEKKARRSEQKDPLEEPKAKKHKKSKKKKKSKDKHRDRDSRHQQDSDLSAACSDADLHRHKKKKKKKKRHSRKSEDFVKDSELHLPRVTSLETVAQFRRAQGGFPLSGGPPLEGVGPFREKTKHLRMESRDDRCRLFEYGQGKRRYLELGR
Procedure, shortened: (§1)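 HEK293T lysate (495 µg per sample, in Tris/CHAPS/IGEPAL buffer with protease inhibitors) was treated in triplicate with fragment at 200 µM or with DMSO for 3 h. It was then treated with Biotin-Ahx-Ub-VS (0.5 µM final) for 1 h. Labelled DUBs were NeutrAvidin-enriched, digested with LysC and trypsin, and run by diaPASEF LC-MS/MS. Spectronaut label-free quantities were global-median-normalised. Values are average log2 ratios fragment/DMSO by unpaired t-test, using proteins with ≥2 unique peptides.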

USP46 = USP46 (UniProt P62068)
USP46, sequence (P62068 whole entry): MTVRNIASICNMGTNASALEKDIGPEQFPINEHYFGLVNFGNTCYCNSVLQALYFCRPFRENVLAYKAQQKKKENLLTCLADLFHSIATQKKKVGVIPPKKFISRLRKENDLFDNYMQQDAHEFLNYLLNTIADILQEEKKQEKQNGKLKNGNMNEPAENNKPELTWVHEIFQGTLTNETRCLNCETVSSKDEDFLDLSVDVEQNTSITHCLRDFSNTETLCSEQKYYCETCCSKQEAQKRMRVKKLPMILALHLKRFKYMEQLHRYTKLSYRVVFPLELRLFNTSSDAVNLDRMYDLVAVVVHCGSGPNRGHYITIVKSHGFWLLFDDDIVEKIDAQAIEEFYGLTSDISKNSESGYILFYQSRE
Procedure, shortened: as §1

USP47 = biological target: T2, USP47 (UniProt Q96K76)
T2 sequence (whole entry): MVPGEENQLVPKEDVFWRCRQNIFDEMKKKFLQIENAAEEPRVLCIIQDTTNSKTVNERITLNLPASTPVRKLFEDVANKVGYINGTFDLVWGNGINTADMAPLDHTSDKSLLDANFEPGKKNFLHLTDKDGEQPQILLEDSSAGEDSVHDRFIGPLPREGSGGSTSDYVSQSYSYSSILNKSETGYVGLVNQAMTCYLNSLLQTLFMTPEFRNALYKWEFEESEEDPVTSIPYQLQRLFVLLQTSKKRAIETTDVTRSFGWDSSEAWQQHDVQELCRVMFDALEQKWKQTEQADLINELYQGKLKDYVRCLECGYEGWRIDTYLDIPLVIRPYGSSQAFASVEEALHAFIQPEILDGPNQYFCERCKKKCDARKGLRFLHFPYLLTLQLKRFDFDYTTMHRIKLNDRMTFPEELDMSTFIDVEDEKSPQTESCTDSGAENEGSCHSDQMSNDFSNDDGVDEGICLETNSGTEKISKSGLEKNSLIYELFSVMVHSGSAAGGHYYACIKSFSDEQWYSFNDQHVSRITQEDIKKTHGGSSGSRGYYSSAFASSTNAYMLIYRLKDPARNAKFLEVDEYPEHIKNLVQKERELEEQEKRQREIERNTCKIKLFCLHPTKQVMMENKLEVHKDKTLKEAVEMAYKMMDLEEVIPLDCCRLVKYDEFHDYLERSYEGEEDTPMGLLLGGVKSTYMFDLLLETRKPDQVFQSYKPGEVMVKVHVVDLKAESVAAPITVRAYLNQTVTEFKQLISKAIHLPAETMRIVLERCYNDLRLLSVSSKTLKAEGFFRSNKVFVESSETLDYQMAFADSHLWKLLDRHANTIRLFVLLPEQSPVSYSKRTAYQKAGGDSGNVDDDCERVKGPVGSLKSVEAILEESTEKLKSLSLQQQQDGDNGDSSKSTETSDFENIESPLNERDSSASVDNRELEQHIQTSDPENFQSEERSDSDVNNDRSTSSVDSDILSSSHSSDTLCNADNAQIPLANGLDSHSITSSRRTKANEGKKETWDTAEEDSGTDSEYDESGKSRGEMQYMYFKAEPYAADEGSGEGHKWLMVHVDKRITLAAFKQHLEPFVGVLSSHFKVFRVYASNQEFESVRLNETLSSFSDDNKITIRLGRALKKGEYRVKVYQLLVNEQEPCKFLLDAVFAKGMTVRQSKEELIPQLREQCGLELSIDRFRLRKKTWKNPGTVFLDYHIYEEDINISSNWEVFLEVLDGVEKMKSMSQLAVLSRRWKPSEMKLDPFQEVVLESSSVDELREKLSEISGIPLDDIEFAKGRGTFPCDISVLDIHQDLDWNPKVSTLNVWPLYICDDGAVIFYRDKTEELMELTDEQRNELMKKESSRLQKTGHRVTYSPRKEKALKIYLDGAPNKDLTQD
Procedure, shortened: as §1

USP48 = biological target: T3, USP48 (UniProt Q86UV5)
T3 sequence (whole entry): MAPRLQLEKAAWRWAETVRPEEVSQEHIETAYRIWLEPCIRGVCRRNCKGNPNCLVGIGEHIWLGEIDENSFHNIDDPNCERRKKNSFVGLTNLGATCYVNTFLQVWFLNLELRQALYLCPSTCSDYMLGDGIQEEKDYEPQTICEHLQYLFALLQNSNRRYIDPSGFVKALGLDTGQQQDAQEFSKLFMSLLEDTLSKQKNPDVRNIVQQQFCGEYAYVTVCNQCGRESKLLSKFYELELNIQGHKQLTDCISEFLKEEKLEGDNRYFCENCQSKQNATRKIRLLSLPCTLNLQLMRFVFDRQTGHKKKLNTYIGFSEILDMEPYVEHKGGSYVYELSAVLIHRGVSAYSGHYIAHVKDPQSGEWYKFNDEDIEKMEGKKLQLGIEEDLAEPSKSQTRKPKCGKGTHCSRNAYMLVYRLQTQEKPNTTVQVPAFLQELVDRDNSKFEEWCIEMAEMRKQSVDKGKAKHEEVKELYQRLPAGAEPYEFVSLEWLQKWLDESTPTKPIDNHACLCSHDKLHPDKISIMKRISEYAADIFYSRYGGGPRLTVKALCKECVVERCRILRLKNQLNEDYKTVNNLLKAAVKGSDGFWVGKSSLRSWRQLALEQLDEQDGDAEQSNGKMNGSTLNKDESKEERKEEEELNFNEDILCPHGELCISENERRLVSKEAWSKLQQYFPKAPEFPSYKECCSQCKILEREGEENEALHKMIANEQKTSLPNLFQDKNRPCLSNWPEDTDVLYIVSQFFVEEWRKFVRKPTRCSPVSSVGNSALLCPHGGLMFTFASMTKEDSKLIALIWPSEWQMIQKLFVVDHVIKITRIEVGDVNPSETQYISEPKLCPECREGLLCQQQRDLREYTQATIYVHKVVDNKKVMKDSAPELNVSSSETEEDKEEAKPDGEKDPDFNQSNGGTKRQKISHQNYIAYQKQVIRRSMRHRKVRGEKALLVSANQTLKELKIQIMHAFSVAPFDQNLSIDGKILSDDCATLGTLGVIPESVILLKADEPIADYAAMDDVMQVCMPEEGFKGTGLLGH
Procedure, shortened: as §1

USP5 = biological target: T4, USP5 (UniProt P45974)
T4 sequence (whole entry): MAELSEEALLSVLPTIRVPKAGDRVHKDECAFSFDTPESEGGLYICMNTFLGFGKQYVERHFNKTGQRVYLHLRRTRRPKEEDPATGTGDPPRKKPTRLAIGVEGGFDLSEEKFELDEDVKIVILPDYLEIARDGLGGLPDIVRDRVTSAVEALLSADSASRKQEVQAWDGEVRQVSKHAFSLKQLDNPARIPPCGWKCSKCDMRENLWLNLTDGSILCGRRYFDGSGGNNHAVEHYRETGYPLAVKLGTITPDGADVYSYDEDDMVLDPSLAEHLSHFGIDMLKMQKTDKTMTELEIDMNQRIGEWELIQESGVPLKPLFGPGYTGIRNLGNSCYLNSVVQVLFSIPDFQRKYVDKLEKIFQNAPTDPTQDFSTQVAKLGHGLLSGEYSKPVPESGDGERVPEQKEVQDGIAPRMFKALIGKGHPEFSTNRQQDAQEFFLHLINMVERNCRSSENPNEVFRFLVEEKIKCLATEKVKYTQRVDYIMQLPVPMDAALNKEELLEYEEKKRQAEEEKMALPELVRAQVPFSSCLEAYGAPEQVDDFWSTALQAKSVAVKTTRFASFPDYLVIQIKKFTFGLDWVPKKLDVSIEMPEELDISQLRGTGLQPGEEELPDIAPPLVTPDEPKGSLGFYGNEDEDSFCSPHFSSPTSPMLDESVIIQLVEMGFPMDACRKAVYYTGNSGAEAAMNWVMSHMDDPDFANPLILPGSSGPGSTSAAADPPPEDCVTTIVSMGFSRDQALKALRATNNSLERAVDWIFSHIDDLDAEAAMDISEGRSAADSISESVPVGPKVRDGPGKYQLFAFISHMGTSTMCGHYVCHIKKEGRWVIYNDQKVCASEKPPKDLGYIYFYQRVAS
Procedure, shortened: as §1

USP54 = USP54 (UniProt Q70EL1)
USP54, sequence (Q70EL1 whole entry): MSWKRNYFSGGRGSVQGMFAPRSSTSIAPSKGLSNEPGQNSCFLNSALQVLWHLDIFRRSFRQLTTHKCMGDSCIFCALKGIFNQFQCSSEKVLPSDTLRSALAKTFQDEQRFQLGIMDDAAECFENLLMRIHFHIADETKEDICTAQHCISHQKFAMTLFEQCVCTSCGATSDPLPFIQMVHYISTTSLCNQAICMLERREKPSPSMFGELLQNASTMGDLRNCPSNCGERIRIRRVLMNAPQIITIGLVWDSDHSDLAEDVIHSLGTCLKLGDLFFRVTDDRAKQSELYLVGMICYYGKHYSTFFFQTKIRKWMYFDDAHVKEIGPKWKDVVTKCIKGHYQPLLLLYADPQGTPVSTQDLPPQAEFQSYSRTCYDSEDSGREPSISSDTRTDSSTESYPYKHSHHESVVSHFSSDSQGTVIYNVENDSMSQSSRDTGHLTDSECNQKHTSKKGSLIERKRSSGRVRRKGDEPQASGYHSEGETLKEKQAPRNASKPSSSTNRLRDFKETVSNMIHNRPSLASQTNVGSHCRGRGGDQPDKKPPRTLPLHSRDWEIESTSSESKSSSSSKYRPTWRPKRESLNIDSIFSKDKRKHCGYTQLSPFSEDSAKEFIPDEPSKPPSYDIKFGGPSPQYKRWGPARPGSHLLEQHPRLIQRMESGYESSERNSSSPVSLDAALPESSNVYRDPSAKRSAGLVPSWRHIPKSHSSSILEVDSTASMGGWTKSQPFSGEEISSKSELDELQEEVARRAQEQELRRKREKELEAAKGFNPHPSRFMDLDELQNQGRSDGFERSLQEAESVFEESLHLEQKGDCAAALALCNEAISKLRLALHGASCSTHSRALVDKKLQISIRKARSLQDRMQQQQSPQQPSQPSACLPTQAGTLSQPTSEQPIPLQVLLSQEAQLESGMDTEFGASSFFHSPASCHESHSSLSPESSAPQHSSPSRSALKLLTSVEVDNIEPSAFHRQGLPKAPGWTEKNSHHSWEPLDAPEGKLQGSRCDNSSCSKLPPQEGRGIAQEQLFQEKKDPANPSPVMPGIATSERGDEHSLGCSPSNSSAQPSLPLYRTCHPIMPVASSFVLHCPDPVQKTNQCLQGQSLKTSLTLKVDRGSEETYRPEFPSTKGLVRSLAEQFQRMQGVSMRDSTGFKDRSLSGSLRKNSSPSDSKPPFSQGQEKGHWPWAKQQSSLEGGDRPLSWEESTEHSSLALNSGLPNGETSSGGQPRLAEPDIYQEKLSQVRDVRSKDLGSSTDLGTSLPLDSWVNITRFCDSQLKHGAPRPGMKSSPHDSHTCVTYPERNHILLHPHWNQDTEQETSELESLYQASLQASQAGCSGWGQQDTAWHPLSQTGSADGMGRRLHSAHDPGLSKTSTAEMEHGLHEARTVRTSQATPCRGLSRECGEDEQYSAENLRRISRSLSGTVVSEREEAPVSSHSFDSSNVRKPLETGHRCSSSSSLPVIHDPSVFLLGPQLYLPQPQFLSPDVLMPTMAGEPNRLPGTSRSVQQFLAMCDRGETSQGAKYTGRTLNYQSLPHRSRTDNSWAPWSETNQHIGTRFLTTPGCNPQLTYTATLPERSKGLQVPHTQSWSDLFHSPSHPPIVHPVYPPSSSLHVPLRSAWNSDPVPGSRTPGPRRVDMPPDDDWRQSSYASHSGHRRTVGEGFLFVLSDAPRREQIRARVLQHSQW
Procedure, shortened: as §1

USP7 = USP7 (UniProt Q93009)
USP7, sequence (Q93009 whole entry, looked up): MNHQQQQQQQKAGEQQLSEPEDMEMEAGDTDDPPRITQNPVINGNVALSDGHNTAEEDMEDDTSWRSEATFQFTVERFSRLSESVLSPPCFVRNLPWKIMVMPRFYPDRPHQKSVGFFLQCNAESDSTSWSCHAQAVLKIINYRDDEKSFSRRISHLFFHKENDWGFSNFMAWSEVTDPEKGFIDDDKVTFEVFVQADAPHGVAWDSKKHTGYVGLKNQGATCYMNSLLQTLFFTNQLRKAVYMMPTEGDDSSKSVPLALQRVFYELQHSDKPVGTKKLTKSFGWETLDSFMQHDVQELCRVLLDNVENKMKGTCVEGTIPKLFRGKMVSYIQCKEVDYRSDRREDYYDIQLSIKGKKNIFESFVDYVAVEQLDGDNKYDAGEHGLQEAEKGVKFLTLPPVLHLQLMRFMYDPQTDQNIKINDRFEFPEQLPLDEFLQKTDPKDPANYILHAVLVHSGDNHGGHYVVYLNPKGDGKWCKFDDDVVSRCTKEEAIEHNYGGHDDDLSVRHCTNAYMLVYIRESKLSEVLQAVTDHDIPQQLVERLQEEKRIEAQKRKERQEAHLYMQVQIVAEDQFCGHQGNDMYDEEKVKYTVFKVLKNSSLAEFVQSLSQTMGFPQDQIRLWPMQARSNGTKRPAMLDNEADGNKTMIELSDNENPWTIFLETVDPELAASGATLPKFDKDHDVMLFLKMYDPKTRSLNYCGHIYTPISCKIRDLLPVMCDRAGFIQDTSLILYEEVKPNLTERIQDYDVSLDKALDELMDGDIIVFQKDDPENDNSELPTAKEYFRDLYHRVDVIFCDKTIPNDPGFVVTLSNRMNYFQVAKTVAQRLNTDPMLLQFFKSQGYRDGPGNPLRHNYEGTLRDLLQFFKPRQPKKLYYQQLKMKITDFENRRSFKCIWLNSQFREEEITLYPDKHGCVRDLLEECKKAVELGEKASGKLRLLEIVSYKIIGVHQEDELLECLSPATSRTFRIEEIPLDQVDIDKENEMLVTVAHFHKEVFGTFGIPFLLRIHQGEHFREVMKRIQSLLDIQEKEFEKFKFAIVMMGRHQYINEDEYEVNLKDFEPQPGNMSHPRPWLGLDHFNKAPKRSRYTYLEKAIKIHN
Procedure, shortened: as §1

USP8 = biological target: T5, USP8 (UniProt P40818)
T5 sequence (whole entry): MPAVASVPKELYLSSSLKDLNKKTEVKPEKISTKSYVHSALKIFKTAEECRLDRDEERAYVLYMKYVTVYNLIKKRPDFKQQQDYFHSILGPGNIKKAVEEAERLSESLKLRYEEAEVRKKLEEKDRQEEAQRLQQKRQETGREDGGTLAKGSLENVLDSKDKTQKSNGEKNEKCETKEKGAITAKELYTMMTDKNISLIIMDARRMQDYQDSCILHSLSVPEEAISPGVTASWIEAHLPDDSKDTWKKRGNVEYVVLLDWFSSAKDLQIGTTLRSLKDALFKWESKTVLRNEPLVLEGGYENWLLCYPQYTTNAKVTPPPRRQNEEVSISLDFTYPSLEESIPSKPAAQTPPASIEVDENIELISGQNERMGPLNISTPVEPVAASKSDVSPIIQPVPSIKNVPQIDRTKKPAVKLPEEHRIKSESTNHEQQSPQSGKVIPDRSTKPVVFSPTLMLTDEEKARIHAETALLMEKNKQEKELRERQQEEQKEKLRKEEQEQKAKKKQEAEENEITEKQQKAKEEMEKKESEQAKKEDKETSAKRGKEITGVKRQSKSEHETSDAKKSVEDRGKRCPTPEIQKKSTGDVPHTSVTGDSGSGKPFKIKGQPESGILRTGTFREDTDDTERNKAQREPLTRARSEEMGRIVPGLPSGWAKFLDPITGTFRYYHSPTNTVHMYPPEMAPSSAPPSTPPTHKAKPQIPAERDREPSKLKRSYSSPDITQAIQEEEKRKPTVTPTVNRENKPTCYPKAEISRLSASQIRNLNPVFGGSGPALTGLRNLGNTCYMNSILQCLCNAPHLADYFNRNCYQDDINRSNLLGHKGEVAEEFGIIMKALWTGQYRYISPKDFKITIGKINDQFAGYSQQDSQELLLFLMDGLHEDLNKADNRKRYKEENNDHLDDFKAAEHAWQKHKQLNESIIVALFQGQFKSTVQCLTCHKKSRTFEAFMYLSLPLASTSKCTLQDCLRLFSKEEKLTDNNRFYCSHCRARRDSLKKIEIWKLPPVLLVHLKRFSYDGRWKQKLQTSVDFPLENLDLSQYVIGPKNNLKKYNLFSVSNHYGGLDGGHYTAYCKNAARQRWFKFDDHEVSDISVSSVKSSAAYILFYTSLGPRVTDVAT
Procedure, shortened: as §1

Measured: log2 ratio of Biotin-Ahx-Ub-VS probe labelling

O=C(CCl)N1CCCC1c1ccsc1 (stereo not drawn)
inactive: USP42 -0.371 | USP46 -0.105 | USP47 -0.389 | USP48 -0.959 | USP5 0.45 | USP54 0.559 | USP7 -0.795 | USP8 -0.441
